# Experimental data from PubChem BioAssay (EPA / NIEHS).
# Results filed as inconclusive are left out. Calls of active or inactive are those of the source. The calls were made as follows, unless noted: active = hit-call score of the fitted dose curve at least 0.9, where 1 is the maximum; inconclusive = response in the unintended direction; inactive = score below 0.9.
# Experiments:
# [1] = biological target: Norway rat Vesicular Monoamine Transporter (VMAT2), neurotransmitter transporter, Slc18a2 (gene 25549) (UniProt Q01827); assay: NVS_TR_rVMAT2: NovaScreen (NVS) Transporter Assay for Norway rat Vesicular Monoamine Transporter (VMAT2), neurotransmitter transporter (AID 2283376);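 also: actives lower the bound radioligand signal below the DMSO level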
# Chain of Norway rat Vesicular Monoamine Transporter (VMAT2), neurotransmitter transporter, Slc18a2 (gene 25549) (Q01827 whole entry, looked up): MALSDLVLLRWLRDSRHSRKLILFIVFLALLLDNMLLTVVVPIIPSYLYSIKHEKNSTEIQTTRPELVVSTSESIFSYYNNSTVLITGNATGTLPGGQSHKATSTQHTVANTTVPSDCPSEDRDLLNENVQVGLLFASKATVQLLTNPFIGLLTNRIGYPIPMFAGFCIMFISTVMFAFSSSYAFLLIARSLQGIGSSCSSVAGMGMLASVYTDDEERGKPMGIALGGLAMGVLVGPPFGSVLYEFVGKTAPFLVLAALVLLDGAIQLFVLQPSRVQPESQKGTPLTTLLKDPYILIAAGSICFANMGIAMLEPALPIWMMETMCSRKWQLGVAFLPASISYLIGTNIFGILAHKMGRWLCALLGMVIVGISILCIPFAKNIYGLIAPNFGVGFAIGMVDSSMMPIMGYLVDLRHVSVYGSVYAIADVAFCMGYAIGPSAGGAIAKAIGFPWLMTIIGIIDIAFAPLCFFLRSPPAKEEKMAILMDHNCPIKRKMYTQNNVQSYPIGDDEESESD
# In short: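 Binding endpoint from rat forebrain tissue, cell-free; 1 h incubation; filtered radioligand counted; 25 uM duplicate primary then dose series; DMSO negative control.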
# [2] = biological target: Estrogen receptor (Homo sapiens) (UniProt P03372); assay: OT_ERa_GFPERaERE_0480: Odyssey Thera (OT) 8-hour HeLa Transcription Induction Assay for Estrogen Receptor (AID 2283381; active = hit-call score of the fitted dose curve at least 0.9, where 1 is the maximum; inactive = score below 0.9)
# Chain of Estrogen receptor (Homo sapiens) (P03372 whole entry, looked up): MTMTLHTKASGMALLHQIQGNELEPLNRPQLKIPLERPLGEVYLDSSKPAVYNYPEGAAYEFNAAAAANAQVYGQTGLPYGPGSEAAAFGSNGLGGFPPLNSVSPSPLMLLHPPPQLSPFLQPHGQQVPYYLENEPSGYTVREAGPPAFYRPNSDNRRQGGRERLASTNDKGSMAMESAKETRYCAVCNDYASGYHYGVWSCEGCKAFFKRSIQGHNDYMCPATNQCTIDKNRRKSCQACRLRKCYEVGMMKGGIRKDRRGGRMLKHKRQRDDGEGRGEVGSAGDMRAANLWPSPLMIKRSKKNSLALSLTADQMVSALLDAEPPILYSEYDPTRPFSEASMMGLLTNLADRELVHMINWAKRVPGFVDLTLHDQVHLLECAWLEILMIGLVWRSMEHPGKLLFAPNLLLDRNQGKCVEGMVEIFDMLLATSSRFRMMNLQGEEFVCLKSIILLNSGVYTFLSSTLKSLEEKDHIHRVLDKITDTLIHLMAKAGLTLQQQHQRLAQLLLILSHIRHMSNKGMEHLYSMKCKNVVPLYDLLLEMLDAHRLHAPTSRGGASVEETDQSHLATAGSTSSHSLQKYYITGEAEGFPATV
# In short: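 Fluorescence microscopy with high-content image analysis measures ERE-driven GFP induction in HeLa cells at 8 h post-dose. Increases fitted against DMSO baseline.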
# [3] = biological target: Estrogen receptor beta (Homo sapiens) (UniProt Q92731); assay: OT_ER_ERbERb_1440: Odyssey Thera (OT) 24-hour HEK293T Protein-Complementation Assay for Estrogen Receptor-beta/-beta Homodimer (AID 2283380);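 also: fluorescence gain from ER beta LBD homodimer complementation read by laser scanning cytometry; scored as signal increase over DMSO baseline for both agonists and antagonists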
# Chain of Estrogen receptor beta (Homo sapiens) (Q92731 whole entry, looked up, the tested form may be a part): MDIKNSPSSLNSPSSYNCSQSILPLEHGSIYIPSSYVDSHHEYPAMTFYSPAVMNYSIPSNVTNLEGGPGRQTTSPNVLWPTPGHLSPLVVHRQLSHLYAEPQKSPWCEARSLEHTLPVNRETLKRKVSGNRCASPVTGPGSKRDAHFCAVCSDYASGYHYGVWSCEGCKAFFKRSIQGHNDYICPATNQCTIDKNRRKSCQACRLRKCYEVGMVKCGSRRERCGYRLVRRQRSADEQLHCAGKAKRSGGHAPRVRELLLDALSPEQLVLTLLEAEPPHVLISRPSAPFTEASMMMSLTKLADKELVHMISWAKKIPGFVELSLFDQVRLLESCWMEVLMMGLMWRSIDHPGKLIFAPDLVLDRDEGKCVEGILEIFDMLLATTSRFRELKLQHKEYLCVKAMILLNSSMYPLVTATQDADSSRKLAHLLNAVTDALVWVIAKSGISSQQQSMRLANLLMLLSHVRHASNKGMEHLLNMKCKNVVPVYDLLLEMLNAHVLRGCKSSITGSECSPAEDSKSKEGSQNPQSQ
# In short: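 HEK293T cells stably expressing human ER-beta LBD (aa 310-547) PCA homodimer pair, dosed 24 h; formaldehyde-fixed, Draq5-stained. Readout: increase in nuclear (agonist) or nuclear plus cytoplasmic (antagonist) fluorescence intensity versus DMSO, gain-of-signal fitting.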
# [4] = biological target: rat Serotonin Transporter (SERT), Slc6a4 (gene 25553) (UniProt P31652); assay: NVS_TR_rSERT: NovaScreen (NVS) Transporter Assay for rat Serotonin Transporter (SERT) (AID 2283375)
# Chain of rat Serotonin Transporter (SERT), Slc6a4 (gene 25553) (P31652 whole entry, looked up): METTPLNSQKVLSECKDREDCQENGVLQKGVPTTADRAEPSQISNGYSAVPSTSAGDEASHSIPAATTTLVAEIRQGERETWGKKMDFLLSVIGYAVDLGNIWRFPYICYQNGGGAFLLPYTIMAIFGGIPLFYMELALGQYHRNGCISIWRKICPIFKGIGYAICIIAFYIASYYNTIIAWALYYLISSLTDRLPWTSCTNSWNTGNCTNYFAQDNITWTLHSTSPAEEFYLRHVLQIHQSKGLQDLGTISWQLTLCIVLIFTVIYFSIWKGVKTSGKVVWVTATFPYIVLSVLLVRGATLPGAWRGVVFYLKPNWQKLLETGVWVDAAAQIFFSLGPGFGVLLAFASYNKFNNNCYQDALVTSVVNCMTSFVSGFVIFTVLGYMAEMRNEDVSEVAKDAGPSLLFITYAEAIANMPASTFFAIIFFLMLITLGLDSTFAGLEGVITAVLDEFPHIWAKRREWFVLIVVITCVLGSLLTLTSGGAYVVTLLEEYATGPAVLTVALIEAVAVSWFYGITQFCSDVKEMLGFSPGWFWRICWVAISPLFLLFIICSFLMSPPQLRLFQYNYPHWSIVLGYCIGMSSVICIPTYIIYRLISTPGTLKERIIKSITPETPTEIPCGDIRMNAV
# In short: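 Rat forebrain membranes; radioligand displacement at SERT read by filter-based scintillation counting, 1 h after dosing. Screened in duplicate at 25 uM, actives then run in concentration series; loss of signal versus DMSO baseline.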
# [5] = biological target: human Norepinephrine Transporter (NET), SLC6A2 (gene 6530) (UniProt P23975); assay: NVS_TR_hNET: NovaScreen (NVS) Transporter Assay for human Norepinephrine Transporter (NET) (AID 2283377);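 also: cell-free membrane protein extracted from CHO cells expressing human NET; displacement of radioligand from human NET seen as loss of scintillation signal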
# Chain of human Norepinephrine Transporter (NET), SLC6A2 (gene 6530) (P23975 whole entry, looked up): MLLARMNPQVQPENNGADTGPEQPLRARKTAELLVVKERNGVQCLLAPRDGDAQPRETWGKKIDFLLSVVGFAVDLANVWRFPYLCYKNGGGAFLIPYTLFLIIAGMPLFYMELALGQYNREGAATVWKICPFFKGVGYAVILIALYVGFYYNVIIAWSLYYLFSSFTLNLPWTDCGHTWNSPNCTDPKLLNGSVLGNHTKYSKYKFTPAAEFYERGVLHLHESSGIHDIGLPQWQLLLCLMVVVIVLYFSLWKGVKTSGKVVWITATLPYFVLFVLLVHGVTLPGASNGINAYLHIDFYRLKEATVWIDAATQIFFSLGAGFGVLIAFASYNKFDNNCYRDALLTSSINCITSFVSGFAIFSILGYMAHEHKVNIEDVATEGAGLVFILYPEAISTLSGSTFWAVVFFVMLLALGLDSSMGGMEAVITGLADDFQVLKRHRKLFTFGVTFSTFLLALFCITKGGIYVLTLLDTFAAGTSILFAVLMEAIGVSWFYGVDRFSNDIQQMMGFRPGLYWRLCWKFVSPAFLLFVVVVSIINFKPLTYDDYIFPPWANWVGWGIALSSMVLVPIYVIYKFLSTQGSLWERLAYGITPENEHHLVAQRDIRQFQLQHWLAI
# In short: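 In this cell-free binding screen, chemicals at 25 uM (duplicate) compete with a radioligand for CHO-derived human NET over 1 hour, with filter-based radiodetection.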
# [6] = biological target: Peroxisome proliferator-activated receptor gamma (Homo sapiens) (UniProt P37231); assay: NVS_NR_hPPARg: NovaScreen (NVS) Nuclear Receptor Binding Assay for human Peroxisome Proliferator-activated Receptor gamma (PPARg) (AID 2283370)
# In short: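 Cell-free fluorescence polarization binding to human PPARg protein, read 2 h after dosing. Primary screen in duplicate at 25 uM, actives followed in concentration series; loss of signal relative to DMSO scored.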
# [7] = biological target: human Serotonin Transporter (SERT), SLC6A4 (gene 6532) (UniProt P31645); assay: NVS_TR_hSERT: NovaScreen (NVS) Transporter Assay for human Serotonin Transporter (SERT) (AID 2283372)
# Chain of human Serotonin Transporter (SERT), SLC6A4 (gene 6532) (P31645 whole entry, looked up): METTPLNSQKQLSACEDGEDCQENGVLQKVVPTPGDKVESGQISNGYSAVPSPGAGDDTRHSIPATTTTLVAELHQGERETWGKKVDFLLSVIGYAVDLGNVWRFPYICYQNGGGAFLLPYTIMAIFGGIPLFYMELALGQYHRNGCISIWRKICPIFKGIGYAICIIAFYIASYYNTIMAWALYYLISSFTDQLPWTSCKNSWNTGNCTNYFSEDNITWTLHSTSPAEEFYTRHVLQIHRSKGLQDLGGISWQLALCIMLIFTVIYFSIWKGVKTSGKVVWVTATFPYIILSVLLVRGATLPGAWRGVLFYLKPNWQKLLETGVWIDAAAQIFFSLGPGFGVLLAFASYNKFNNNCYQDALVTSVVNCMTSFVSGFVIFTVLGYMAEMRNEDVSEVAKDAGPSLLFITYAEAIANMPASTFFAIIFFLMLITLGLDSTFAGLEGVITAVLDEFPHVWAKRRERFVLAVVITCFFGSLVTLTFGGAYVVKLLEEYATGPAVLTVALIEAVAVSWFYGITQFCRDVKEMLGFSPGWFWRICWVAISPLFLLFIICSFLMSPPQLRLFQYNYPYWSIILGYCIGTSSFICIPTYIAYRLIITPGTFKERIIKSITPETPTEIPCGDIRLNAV
# In short: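 Human platelet membrane preparation; displacement of radioligand from serotonin transporter measured after 1 h by filtration and scintillation counting. Single 25 uM duplicate screen, then concentration series for actives, with DMSO as negative baseline.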
# [8] = biological target: mouse Estrogen Receptor alpha (Era), Esr1 (gene 13982) (UniProt P19785); assay: NVS_NR_mERa: NovaScreen (NVS) Nuclear Receptor Binding Assay for mouse Estrogen Receptor alpha (Era) (AID 2283378);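 also: hit means loss of bound radioligand signal relative to DMSO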
# Chain of mouse Estrogen Receptor alpha (Era), Esr1 (gene 13982) (P19785 whole entry, looked up): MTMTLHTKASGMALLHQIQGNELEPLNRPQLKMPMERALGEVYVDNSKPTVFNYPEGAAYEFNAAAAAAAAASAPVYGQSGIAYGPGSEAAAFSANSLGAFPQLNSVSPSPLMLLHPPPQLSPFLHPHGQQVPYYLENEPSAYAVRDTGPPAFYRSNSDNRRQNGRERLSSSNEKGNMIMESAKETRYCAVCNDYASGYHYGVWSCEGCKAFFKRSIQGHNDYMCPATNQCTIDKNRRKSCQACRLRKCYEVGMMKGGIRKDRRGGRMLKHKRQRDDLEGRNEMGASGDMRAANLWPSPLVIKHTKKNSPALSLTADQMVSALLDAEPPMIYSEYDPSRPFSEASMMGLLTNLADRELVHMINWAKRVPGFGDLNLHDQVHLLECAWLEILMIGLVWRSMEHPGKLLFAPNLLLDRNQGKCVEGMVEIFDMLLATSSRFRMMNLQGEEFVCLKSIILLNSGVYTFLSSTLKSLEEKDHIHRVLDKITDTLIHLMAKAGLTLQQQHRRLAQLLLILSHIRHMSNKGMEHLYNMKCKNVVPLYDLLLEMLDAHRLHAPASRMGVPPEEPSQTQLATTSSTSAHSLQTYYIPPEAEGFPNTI
# In short: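 Cell-free radioligand competitive displacement binding, read by filter-based scintillation counting 18 h after dosing. Primary screen run in duplicate at 25 uM, actives retested in concentration series; loss of signal versus DMSO.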
# [9] = biological target: human Dopamine Transporter (DAT), SLC6A3 (gene 6531) (UniProt Q01959); assay: NVS_TR_hDAT: NovaScreen (NVS) Transporter Assay for human Dopamine Transporter (DAT) (AID 2283374);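 also: activity means loss of bound radioligand signal relative to DMSO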
# In short: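 Extracted human SLC6A3 protein incubated 1 h with radioligand and test chemical; bound fraction separated on filters and counted. Single 25 uM duplicate screen preceded concentration-response follow-up; positive and negative controls on every plate.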
# [10] = biological target: Agonist Androgen Response Element (ARE), AR (gene 367) (UniProt P10275); assay: OT_AR_ARELUC_AG_1440: Odyssey Thera (OT) 24-hour CHO-K1 Luciferase Assay for Agonist Androgen Response Element (ARE) (AID 2283379)
# Chain of Agonist Androgen Response Element (ARE), AR (gene 367) (P10275 whole entry, looked up): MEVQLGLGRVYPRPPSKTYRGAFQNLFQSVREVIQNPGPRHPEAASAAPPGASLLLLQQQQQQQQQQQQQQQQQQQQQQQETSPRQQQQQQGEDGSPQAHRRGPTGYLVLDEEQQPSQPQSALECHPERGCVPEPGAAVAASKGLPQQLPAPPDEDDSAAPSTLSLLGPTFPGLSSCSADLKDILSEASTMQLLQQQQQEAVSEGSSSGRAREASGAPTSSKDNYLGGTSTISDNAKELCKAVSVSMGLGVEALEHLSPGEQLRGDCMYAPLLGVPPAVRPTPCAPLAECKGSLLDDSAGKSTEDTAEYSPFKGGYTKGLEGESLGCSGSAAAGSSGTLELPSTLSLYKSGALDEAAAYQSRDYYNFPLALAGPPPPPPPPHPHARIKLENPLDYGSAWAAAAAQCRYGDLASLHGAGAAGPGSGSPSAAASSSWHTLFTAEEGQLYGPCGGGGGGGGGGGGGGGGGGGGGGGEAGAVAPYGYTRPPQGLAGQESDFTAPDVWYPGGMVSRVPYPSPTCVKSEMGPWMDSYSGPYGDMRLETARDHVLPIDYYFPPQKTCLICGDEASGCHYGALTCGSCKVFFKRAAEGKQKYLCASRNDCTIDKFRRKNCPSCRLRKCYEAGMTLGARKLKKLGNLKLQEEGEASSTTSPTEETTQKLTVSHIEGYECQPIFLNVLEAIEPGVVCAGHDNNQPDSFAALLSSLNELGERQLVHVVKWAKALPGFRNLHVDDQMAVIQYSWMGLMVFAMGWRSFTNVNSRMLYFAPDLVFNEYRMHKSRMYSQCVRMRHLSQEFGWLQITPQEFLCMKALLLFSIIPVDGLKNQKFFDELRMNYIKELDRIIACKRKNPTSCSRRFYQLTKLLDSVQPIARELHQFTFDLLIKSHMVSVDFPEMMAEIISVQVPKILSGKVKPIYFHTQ
# In short: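 Luminescence increase above DMSO, read after a 24 h compound treatment of CHO-K1 cells expressing an androgen response element luciferase reporter, gives the single primary endpoint; concentration-response fitting used the positive direction.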
compound,measurement,setting,value
OCC1CO1 (configuration not stated),outcome,[1],inactive
same,outcome,[2],inactive
O=C(O)CF,outcome,[3],inactive
same,outcome,[2],inactive
Oc1ccc(I)cc1,AC50,[4],2.5 µM (active)
same,outcome,[1],inactive
same,AC50,[5],19.8 µM (active)
Cc1ccc(O)cc1C,outcome,[3],inactive
same,outcome,[2],inactive
CCCCOCC1CO1 (configuration not stated),outcome,[2],inactive
CCOC(=O)c1ccccc1N,outcome,[6],inactive
same,outcome,[3],inactive
same,outcome,[2],inactive
Nc1ccc([N+](=O)[O-])cc1Cl,AC50,[4],0.0449 µM (active)
O=C(O)C1C(C(=O)O)C2(Cl)C(Cl)=C(Cl)C1(Cl)C2(Cl)Cl (configuration not stated),outcome,[3],inactive
same,outcome,[2],inactive
CCOC(=O)c1ccccc1C(=O)OCC,outcome,[2],inactive
CCCN(CCC)c1c([N+](=O)[O-])cc(C(C)C)cc1[N+](=O)[O-],outcome,[7],inactive
same,outcome,[8],inactive
same,AC50,[3],7.26 µM (active)
same,AC50,[2],12.2 µM (active)
CC(=O)c1ccc(-c2ccccc2)cc1,AC50,[9],10.9 µM (active)
N#Cc1c(-c2ccc(Cl)cc2)[nH]c(C(F)(F)F)c1Br,AC50,[5],16.4 µM (active)
COC(N)=O,outcome,[3],inactive
same,outcome,[2],inactive
N#C/C=C/c1ccccc1,outcome,[1],inactive
O=[N+]([O-])c1ccccc1,outcome,[8],inactive
same,outcome,[3],inactive
same,outcome,[2],inactive
CC(C)(C)N(NC(=O)c1ccc(Cl)cc1)C(=O)c1ccccc1,outcome,[10],inactive
same,outcome,[3],inactive
same,outcome,[2],inactive
Nc1ccc(Cl)cc1,outcome,[2],inactive
c1nc[nH]n1,outcome,[8],inactive
same,outcome,[3],inactive
same,outcome,[2],inactive
Cn1[nH]nnc1=S,outcome,[1],inactive
O=S1(=O)OCC2C(CO1)C1(Cl)C(Cl)=C(Cl)C2(Cl)C1(Cl)Cl (configuration not stated),outcome,[3],inactive
same,outcome,[2],inactive
CCCCc1ccccc1,outcome,[3],inactive
same,outcome,[2],inactive
O=P1(N(CCCl)CCCl)NCCCO1 (configuration not stated),outcome,[8],inactive
same,outcome,[3],inactive
same,outcome,[2],inactive
CCCCC(CC)COP(=O)(Oc1ccccc1)Oc1ccccc1 (configuration not stated),outcome,[10],inactive
same,outcome,[3],inactive
same,outcome,[2],inactive
CC(Cl)(Cl)C(=O)O,outcome,[8],inactive
same,outcome,[3],inactive
same,outcome,[2],inactive
COCCOCCO,outcome,[3],inactive
same,outcome,[2],inactive
FC(F)(F)c1ccc(Cl)cc1,outcome,[3],inactive
same,outcome,[2],inactive
Cc1ccc(N)cc1N,outcome,[7],inactive
same,outcome,[3],inactive
same,outcome,[2],inactive
Cc1ccc([N+](=O)[O-])cc1C,outcome,[3],inactive
same,outcome,[2],inactive
ClC(Cl)(Cl)c1ccccc1,outcome,[8],inactive
same,outcome,[3],inactive
same,outcome,[2],inactive
